Compound activity deposited in PubChem BioAssay by The Scripps Research Institute Molecular Screening Center.
SMARCA2 activ = SMARCA2 (BRM) function activators, primary screen, cell-based, luminescence, high throughput | MG213 cells, MMTV-luciferase reporter, dexamethasone, overnight | activation, % at 9.1 µM | 1% of 370,000 active; in the data active = activation above about 7.8%;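 note: 0% = vehicle wells and 100% = reference activator wells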
ssDAF12 agonist = S. stercoralis DAF-12 nuclear receptor activators, primary screen, cell-based, luminescence, HEK293, GRIP1 co-expression, lit1-tk-luc; HEK293 ssDAF-12/GRIP1 lit1-tk-luc reporter; % of 3 µM dafachronic acid response; activation, % at 6.8 µM; 1% of 370,000 active; Nuclear hormone receptor DAF-12 (Strongyloides stercoralis);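 active = activation above the mean over all tested compounds plus 3 SD, cut at about 0.9% in these data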;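 note: 0% = DMSO-only wells and 100% = 3 µM delta7-dafachronic acid wells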
DAX1 inh-1 = DAX1 (NR0B1) inhibitors on StAR promoter, primary screen, cell-based, luminescence, SF-1 (NR5A1), full-length DAX-1. inhibition, % at 6.8 µM. 1.1% of 370,000 active. HEK293T StAR-luciferase reporter, SF-1/DAX-1 repression relief;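 active = inhibition above the mean over all tested compounds plus 3 SD, cut at about 3.6% in these data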;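 note: 0% = DAX-1 cells with DMSO and 100% = cells lacking DAX-1 with DMSO; higher inhibition means more luminescence from relief of DAX-1 repression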
hgDAF-12 ag = H. glycines DAF-12 receptor agonists, primary screen, cell-based, luminescence, HEK293, GAL4 fusion, UAS-luciferase | 1.8% of 370,000 active | Nuclear hormone receptor DAF-12 (Heterodera glycines), GAL4 fusion | activation, % at 6.8 µM | HEK293 GAL4-hgDAF12 UAS-luciferase reporter, agonist luminescence; normalized to butyrate control;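 active = activation above a cutoff set at the mean of all screened compounds plus 3 SD, cut at about 10% in these data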;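 note: 0% = DMSO wells and 100% = sodium butyrate wells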
hcDAF-12 act = H. contortus DAF-12 nuclear receptor activators, primary screen, cell-based, luminescence, HEK293, lit1-tk-luc reporter; HEK293 hcDAF-12 lit1-tk-luc reporter; 0% DMSO, 100% Δ7-dafachronic acid; activation, % at 6.8 µM; 1.4% of 370,000 active;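 active = activation above the mean of all tested compounds plus 3 SD, cut at about 5.5% in these data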;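 note: 100% = response to 3 µM Δ7-dafachronic acid high control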
DAX1 inh-2 = DAX1 (NR0B1) inhibitors, primary screen, cell-based, HEK293, Gal4-DAX1, luciferase luminescence; 0.99% of 340,000 active; HEK293 Gal4-DAX1 luciferase reporter; inhibition, % at 6.75 µM;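 active = inhibition above the mean over all tested compounds plus 3 SD, cut at about 4.2% in these data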;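 note: 0% = DAX1-transfected cells with DMSO and 100% = empty-vector control cells with DMSO; inhibition shows as a rise in luminescence from relieved DAX1 repression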
DAX1 conf = DAX1 (NR0B1) inhibitors relieving SF-1 repression, confirmation, cell-based, luminescence, HEK293T, full-length DAX-1, SF-1 activated StAR promoter | shares compounds with DAX1 inh-1 | HEK293T StAR-promoter luciferase reporter, SF-1/DAX-1 repression | inhibition, % at 6.8 µM | 87% of 2,400 active | AID 652134, 2013;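 active = inhibition above the average of every tested compound plus 3 SD, cut at about 3.8% in these data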;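 note: 0% = DAX-1 cells with DMSO and 100% = no DAX-1 control cells with DMSO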
Target sequence (P51843 whole entry, looked up): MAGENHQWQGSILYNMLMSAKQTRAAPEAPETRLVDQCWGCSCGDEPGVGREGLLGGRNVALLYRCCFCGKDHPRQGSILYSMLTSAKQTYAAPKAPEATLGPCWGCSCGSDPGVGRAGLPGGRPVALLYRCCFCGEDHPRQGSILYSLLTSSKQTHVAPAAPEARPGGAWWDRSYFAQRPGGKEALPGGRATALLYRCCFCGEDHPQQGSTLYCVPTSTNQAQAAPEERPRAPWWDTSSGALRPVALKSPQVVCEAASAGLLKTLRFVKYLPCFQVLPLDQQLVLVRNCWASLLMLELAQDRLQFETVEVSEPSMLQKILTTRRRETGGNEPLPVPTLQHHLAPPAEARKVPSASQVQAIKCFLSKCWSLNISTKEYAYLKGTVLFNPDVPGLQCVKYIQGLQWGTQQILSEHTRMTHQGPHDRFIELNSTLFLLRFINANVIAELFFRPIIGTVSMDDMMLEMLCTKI
SF1 AF2mut Luc = StAR reporter signal changes without DAX1, counter-screen for DAX1 inhibitor project, cell-based, luminescence, AF-2 mutant SF-1, transactivation. shares compounds with DAX1 inh-1. HEK293 StAR-luciferase, SF-1 AF2 mutant. inhibition, % at 6.8 µM. 78% of 2,400 active;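 active = inhibition above the mean of all tested compounds plus 3 SD, cut at about 3% in these data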;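 note: 0% = DAX-1 transfected cells with DMSO and 100% = cells without DAX-1 with DMSO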
Active calls of the source: *; . = not tested or not shown. Only some compounds are listed: those with a hit (about 4.8% of all), similar ones and a draw of the others.

SMILES	SMARCA2 activ	ssDAF12 agonist	DAX1 inh-1	hgDAF-12 ag	hcDAF-12 act	DAX1 inh-2	DAX1 conf	SF1 AF2mut Luc
COc1ccc(-c2cc(C(=O)NCc3cccs3)no2)cc1	-0.1	-0.7	1.2	8.7	3.8	0.4	.	.
COc1ccccc1OCC(=O)NNC(=O)CSC(=S)N1CCCC1	-1.1	0.0	5.1*	-0.7	0.4	-0.8	-0.7	0.0
CC(C)C1Oc2ccccc2C(=O)N(CC(=O)c2ccc3c(c2)OCCO3)C1=O (configuration not stated)	6.6	-0.4	7.6*	3.5	3.4	3.6	13.6*	8.8*
COc1cccc(NC(=O)NC2CCCCCCC2)c1	2.8	-0.4	4.8*	9.8	1.9	1.1	5.4*	4.3*
CCOC(=O)C1(Cc2cccc(OC)c2)CCCN(C(=O)CCN2CCCO2)C1 (configuration not stated)	5.7	0.2	4.8*	10.9*	2.6	1.3	7.0*	5.8*
COc1cc(C)ccc1OCC(=O)Nc1ccc2c(c1)OCO2	7.2	-0.2	6.2*	9.1	2.2	0.7	7.7*	6.3*
COC(=O)C1=CN(c2ccc(C(C)(C)C)cc2)C(N)=C(C#N)C1c1cccc2ccccc12 (configuration not stated)	-3.5	-1.0	5.2*	-6.3	1.1	.	-0.6	-1.1
COc1ccc(CC(NC(C)=O)C(=O)NC2CCN(C(=O)c3cccc(Cl)c3)CC2)cc1OC (configuration not stated)	1.1	-1.4	-0.2	-2.4	-0.6	0.8	.	.
N#Cc1c(NC(=O)/C=C/c2ccco2)sc2c1CCCC2	3.6	0.7	5.1*	6.1	6.2*	2.2	31.4*	-5.9
COc1ccc(-n2nc(C(=O)Nc3ccc4c(c3)OCO4)c3ccccc3c2=O)cc1	-2.8	-0.8	0.9	2.8	0.8	-0.5	.	.
CC(C)(C)NC(=O)C[C@H]1C[C@H](C(=O)N2CCCCC2)[C@@]2(CCc3ccccc3)c3[nH]c4cc(-c5ccco5)ccc4c3CCN2C1=O	-4.7	-1.0	6.1*	-2.6	-1.8	-0.4	0.1	-1.3
Cc1ccc(CSCC(=O)N(C)CC(=O)Nc2ccc(Br)cc2C)cc1	-2.5	-1.2	-0.3	0.9	-0.9	-1.2	.	.
O=C(Nc1cccc2ccccc12)N1CCN(Cc2ccccc2)CC1	1.8	-0.4	0.4	0.3	1.2	1.7	.	.
O=C(OCC(=O)N1CCN(c2ccccc2)CC1)c1ccccc1OC(F)F	-2.9	-0.9	5.0*	0.1	-0.5	-0.4	-1.9	-0.8
CCON1C(=O)C(C)(C)N(OCC)C(=O)C1(C)C	-1.1	-1.3	-0.2	-0.2	-3.0	0.5	.	.
CC1CCCN(c2ccc3nc4ccccc4c(=O)n3n2)C1 (configuration not stated)	2.6	-0.1	4.7*	10.8*	4.0	-2.1	7.8*	3.5*
O=C(CNC(=O)c1cccs1)Nc1ncccc1O	-0.4	-0.7	4.5*	0.4	1.9	0.3	3.1	2.4
CC(=O)c1c(C)[nH]c(C(=O)OCc2nc3ccsc3c(=O)[nH]2)c1C	1.8	-0.1	7.1*	12.0*	1.4	2.4	4.7*	3.2*
CC(=O)Nc1ccc2c(c1)CCCC2	-0.4	-1.4	0.1	-1.6	-1.2	-1.3	.	.
CCc1ccc(NC(=O)C(=O)c2ccccc2NC(C)=O)cc1	5.6	-0.2	9.1*	10.2	4.0	3.4	12.3*	7.0*
Cc1ccccc1NC(=O)Cc1nc(COC(=O)CNS(=O)(=O)c2cccc(Br)c2)cs1	1.3	-0.8	1.4	-1.2	-1.1	1.8	.	.
O=C(CN1CCN(S(=O)(=O)c2ccc(Cl)cc2)CC1)NCC1(N2CCOCC2)CCCCC1	-2.8	-1.1	4.7*	-0.6	-2.1	0.0	1.4	2.5
Clc1ccccc1N1CCN(Cc2c[nH]c3ccccc23)CC1	-2.6	0.1	-0.4	1.1	2.6	-1.0	.	.
CC(=O)N1CCOc2ccc(S(=O)(=O)NC[C@H]3O[C@@H](n4ccc(N)nc4=O)[C@H](O)[C@@H]3O)cc21	1.8	-1.6	0.6	2.0	0.2	0.2	.	.
S=C(NCc1cccs1)Nc1ccccc1	0.8	-1.4	-0.5	-1.2	-2.4	2.4	.	.
SMILES	SMARCA2 activ	ssDAF12 agonist	DAX1 inh-1	hgDAF-12 ag	hcDAF-12 act	DAX1 inh-2	DAX1 conf	SF1 AF2mut Luc
c1ccc2nc(NN=C3CCCCC3)ccc2c1	-0.1	1.8*	4.5*	10.1	6.7*	2.8	7.4*	3.1*
CCC(=O)N1CCN(c2ccc(NC(=O)c3ccc([N+](=O)[O-])o3)cc2)CC1	1.3	-1.7	-2.4	-3.5	-0.4	-0.2	.	.
O=C(CCS(=O)(=O)c1ccccc1)NC1CCCCC1	1.4	-0.9	4.7*	3.3	0.3	0.5	5.8*	4.0*
CC(C)N=C1NN=C(c2ccc(F)cc2)CS1	1.9	-0.7	5.9*	12.6*	4.7	0.6	11.0*	6.0*
CCOC(=O)c1csc(-c2ccc(OC)c(OC)c2)n1	2.4	-1.1	0.1	0.4	-0.3	-0.4	.	.
O=C(CCNC(=O)N1CC(=O)Nc2ccccc21)NCc1ccc(F)cc1	0.5	-0.7	6.0*	6.1	-0.5	0.8	5.3*	3.3*
CCc1ccc(CCNC(=O)OC2CC3CC2[C@H]2CCCCN2[C@H]3Cc2ccccc2)cc1 (some centres not stated)	-3.3	-0.9	-0.5	0.3	0.1	.	.	.
COc1ccccc1CNC(=O)C(=O)c1cn(CC(=O)N2CCCC2)c2ccccc12	0.3	-0.8	0.4	0.4	-0.2	0.7	.	.
